The whole screen tested about 200,000 compounds, of which about 18,000 (9%) were called active. What follows is part of a selection rich in actives, with near analogues and random picks from the rest. Values without a mark were called inactive. Cut-off read from the data, not from the text of the source: active = inhibition above about 50%; inactive = the rest.
test: antileishmanial activity against promastigotes – primary screen (AID 1063); conditions: Leishmania major promastigotes, resazurin fluorescence viability; at 10 µM; hits give high values;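 note: promastigotes grown with compound for 44 hours at 28 °C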

SMILES | inhibition
COc1cc(NC(=O)CSc2nnc3ccc(-c4ccncc4)nn23)cc(OC)c1 | -2.79%
CCCCC(CCC(=O)Nc1ccc(C(=O)OCC)cc1)C(=O)O (centres undefined) | -9.84%
Cc1cc(C#N)c(SCC(N)=O)nc1-c1ccc(F)cc1 | 2.96%
COC(=O)CCC(=O)N1CCCC(CO)(Cc2ccccc2)C1 (centres undefined) | -4.47%
O=C(NCCCN1CCOCC1)c1ccccc1NS(=O)(=O)c1ccc(F)cc1 | -1.28%
COc1ccc2[nH]c(=O)c(CNc3ccc(C)c(C)c3)cc2c1 | 98.6% (active)
O=C(/C=C/c1ccc(Cl)cc1Cl)c1cccnc1 | 100% (active)
N=C1C(c2nc3ccccc3[nH]2)=C(O)CN1NC(=O)c1c[nH]c2ccccc12 | -3.91%
N=c1n(Cc2ccc(Cl)cc2)c2ccccc2n1CC(O)c1ccco1 (centres undefined) | 85.3% (active)
CC(=O)NC1C(Oc2ccc(C=O)cc2)OC(COC(C)=O)C(OC(C)=O)C1OC(C)=O (centres undefined) | -1.48%
Cc1noc(COc2ccccc2OCC(O)CNC(C)(C)C)n1 (centres undefined) | 5.97%
Cc1cccc(NC(=S)NC23CN4CN(CN(C4)C2)C3)c1 | -0.78%
O=S(=O)(NC1CC1)c1ccc2c3c(cccc13)CC2 | 3.72%
COc1ccc(C)cc1NC(=S)Nc1ccccc1SC | 5.88%
COc1ccc(CCNc2cc(C)nc3c(-c4ccc(Cl)cc4)c(C)nn23)cc1OC | 76.3% (active)
COc1ccc(Nc2nc(-c3ccccc3)cs2)cc1 | -2.02%
CCCCCc1nnc(NC(=O)c2ccc(=O)n(C)n2)s1 | 1.57%
CCOc1ccc(S(=O)(=O)n2ccnc2)c2ccccc12 | -5.02%
Cc1nnc(CN(C)Cc2cn[nH]c2-c2ccc(-c3ccccc3)cc2)o1 | 26.1%
FC(F)(F)c1cccc(N/N=C/c2ccccc2)c1 | -13.1%
CC(=O)c1sc(NC(=O)CCCOc2ccccc2C)nc1C | -7.25%
O=C1CCC(CCC(=O)N2CCCC(C(=O)c3ccc(Cl)cc3)C2)=NN1 (centres undefined) | -5.05%
CCOC(=O)/C(C#N)=C/c1cn(CCC(=O)O)nc1-c1ccc(Br)cc1 | -8.02%
COCC(C)n1c(C)cc(C(=O)COc2ccc(C)nc2[N+](=O)[O-])c1C (centres undefined) | 3.94%
CCOc1ccccc1Nc1ccc(C(=O)O)cc1[N+](=O)[O-] | -1.36%

SMILES | inhibition
CCCCNC(=O)CCn1c(=S)[nH]c2cc3c(cc2c1=O)OCO3 | -1.74%
O=C(O)[C@@H]1CCCN1c1ncnc2sc3c(c12)CCC3 | -0.86%
CC(NC(=O)COC(=O)c1cc(=O)[nH]c2ccccc12)c1ccccc1 (centres undefined) | -4.71%
Cc1ccc(/C=N\n2c(-c3ccccc3)n[nH]c2=S)s1 | 0.81%
Cc1ccc(S(=O)(=O)N(Cc2ccc(Cl)cc2)c2ccccc2C(=O)NCc2cccnc2)cc1 | 93.2% (active)
CCC(C)(C)n1nnnc1C(c1cccs1)N1CCN(c2nc3ccccc3s2)CC1 (centres undefined) | 81.4% (active)
CCC(C)NCCOCCOc1ccc(Br)cc1C (centres undefined) | 99% (active)
COc1ccc(CN2CCNC(=O)C2CC(=O)N(C)Cc2ccccn2)cc1OC (centres undefined) | 0.79%
CC1(C)CC(=O)C=C(N2CCOCC2)C1 | -0.57%
COc1ccccc1NC(=O)c1cc(Cl)nnc1Cl | 15.6%
COc1ccc(-n2nnnc2SCC(=O)Nc2ccccc2)cc1 | -4.13%
CC(c1ccco1)N(C(=O)COc1ccccc1[N+](=O)[O-])c1ccccn1 (centres undefined) | 1.39%
O=C(/C=C/c1ccco1)Nc1ccc(Oc2ccccc2)cc1 | 99.6% (active)
Cc1cccc(N(C(=O)c2ccc(CN3CCOCC3)o2)C(C(=O)NC2CCCCC2)c2ccc(F)cc2)c1 (centres undefined) | -5.01%
C=CCc1ccc(OCC(O)CN2CCN(Cc3ccccc3)CC2)c(OC)c1 (centres undefined) | 87.8% (active)
CC(C)Cn1c(N)c(C(=O)NCc2cccs2)c2nc3ccccc3nc21 | 40.8%
COc1ccc(OC)c(-c2csc(NC(=O)C3=NNC(=O)CC3)n2)c1 | -4.28%
COc1cccc(Nc2nnc(SCC(=O)N3CC(C)OC(C)C3)s2)c1 (centres undefined) | 51.2% (active)
Cc1ccc(S(=O)(=O)N2CCOCC2)cc1NC(=O)CSc1nnc(N)s1 | -4.64%
Cc1ccc2c(c1)C1CN(C)CCC1N2C(=S)Nc1ccc(OC(F)F)cc1 (centres undefined) | 34.5%
COc1ccc(C2C(C#N)=C(N)N(c3ncn[nH]3)C3=C2C(=O)CCC3)cc1 (centres undefined) | -5.04%
Cc1cc(N2CCN(S(=O)(=O)c3ccc(C)c(C)c3)CC2)c2ccccc2n1 | 98.6% (active)
CC(=O)N/N=C(\C)c1ccc(Br)cc1Br | -4.52%
Cc1nc(N)c(Br)c(C)c1Br | 1.28%
O=C(Nn1cnnc1)c1ccc([N+](=O)[O-])cc1 | -11.1%

SMILES | inhibition
COc1ccc(NC(=S)NCCN2CCC(C)CC2)cc1 | 23.9%
O=C1c2ccccc2S(=O)(=O)N1CC(O)Cn1c2ccccc2c2ccccc21 (centres undefined) | -4.57%
Clc1ccc(-c2nnc(-c3ccccc3)nc2N2CCSCC2)cc1 | 58.6% (active)
C/C(=N\NC(=O)COc1c(C)cccc1C)c1cccs1 | 2.87%
Cc1cc(C)nc(Nc2ncn[nH]2)n1 | -7.12%
COc1ccc(OC)c(NC(=O)CSc2nc3cccnc3n2C)c1 | -3.05%
CC1(C)C2CCC1(C)C(OC(=O)c1ccc(O)cc1)C2 (centres undefined) | 14.5%
CN1C(=O)C(CC(=O)Nc2ccccc2)S/C1=N/c1nccs1 (centres undefined) | -4.38%
Cn1c(C(=O)NCCN2CCc3ccccc3C2)cc2c(=O)[nH]c3ccccc3c21 | 11.6%
COC(=O)c1cc(C(=O)CSc2nc(C)cc(C)n2)ccc1O | -2.37%
O=S(=O)(c1ccc(OCC(O)CN2CCN(c3ccccc3Cl)CC2)cc1)N1CCOCC1 (centres undefined) | 68.2% (active)
Cc1cc(C)cc(OCC(=O)Nc2nc3ccc([N+](=O)[O-])cc3s2)c1 | -2.84%
Cc1cc(C)nc(NS(=O)(=O)c2ccc(N/C=C\C(=O)c3cccs3)cc2)n1 | 4.34%
NS(=O)(=O)c1ccc(CNC(=O)c2ccc(Cl)cc2[N+](=O)[O-])cc1 | 52.1% (active)
CCC(=O)Nc1ccc(C(=O)N2CCN(C(=O)c3ccco3)CC2)cc1 | 0.95%
CC(NC(=S)Nc1ccc(OC(F)F)cc1)c1ccc(F)cc1 (centres undefined) | 36.8%
COC(=O)c1cn(-c2ccccc2)nc1-c1cccnc1 | 1.77%
COCCCNc1nc2c(-c3cccc(C(F)(F)F)c3)nnn2c2ccccc12 | 0.99%
CCN1CCN(c2ccc(NC(=O)c3cnccn3)cc2)CC1 | -5.28%
Cc1ccc(Cl)c(NC(=O)CN(C)CC(=O)Nc2ccc(F)c(F)c2F)c1Cl | 0.59%
Cc1ccc(NC(=O)c2oc3ccccc3c2C)c([N+](=O)[O-])c1 | -2.37%
CCc1cccc(NC(=O)CCNS(=O)(=O)c2cccc3nonc23)c1 | -7.76%
COc1cc(/C=N/NC(=O)c2ccccc2)ccc1OS(=O)(=O)c1ccccc1 | 1.2%
Oc1ccccc1N1CCN(C(=S)NCc2ccccc2)CC1 | -5.57%
CN1CCN(CC(=O)Nc2sc3c(c2C#N)CCC(C(C)(C)C)C3)CC1 (centres undefined) | 100% (active)

SMILES | inhibition
COc1ccc(C)cc1NC(=O)C(Sc1ccccc1)c1ccccc1 (centres undefined) | 3.92%
CC(C)(O)C(=O)NN(C(=O)c1ccccc1)c1cccc(Br)c1 | 3.6%
CN1CCN(C(=O)N2c3ccccc3CCc3ccccc32)CC1 | -0.1%
COc1ccc(OC)c(NC(=O)CN2CCN(C(=O)c3ccco3)CC2)c1 | -1.17%
CC1=CC=CC2=N/C(=N\S(=O)(=O)c3ccc(F)cc3F)c3ccccc3CN12 | 2.41%
COc1cccc(OCCOc2cccc(/C=N/n3cnnc3)c2)c1 | 3.61%
CC(C)(C)C(=O)Cn1c(NCCO)nc2ccccc21 | -7.58%
CCCNCc1cc(OCC)c(OCC(=O)Nc2ccccc2)cc1Br | 33.5%
CN(c1ccccc1)S(=O)(=O)c1cccc(NC(=O)Cc2c(F)cccc2Cl)c1 | 98.4% (active)
Nc1c(C(=O)O)cnn1-c1ccccc1 | -2.24%
CCn1c(CNc2ccc(OC)cc2)nnc1SCC(=O)c1ccc(OC)cc1 | 70.5% (active)
OCC1(CCOc2ccccc2)CCN(Cc2cn[nH]c2-c2ccccc2)CC1 | -2.84%
O=C(COC(=O)CNS(=O)(=O)c1ccccc1)NC12CC3CC(CC(C3)C1)C2 | 1.38%
CC(NCc1nc2ccccc2n1C)C12CC3CC(CC(C3)C1)C2 (centres undefined) | 12.4%
CCC(C)(C)NC(=O)C1c2ccccc2Oc2ccccc21 | 1.22%
O=C(CSc1ccc(C(F)(F)F)cc1[N+](=O)[O-])NCCOc1ccccc1 | -4.83%
O=C(COc1ccccc1)Nc1ccc(N2CCN(C(=O)c3cccs3)CC2)cc1 | -3.12%
Cc1ccc(NC(=O)c2cccnc2C(=O)Nc2ccc(C)cc2)cc1 | -1.85%
C/C(CC1CC(C)(C)OC1=O)=N/Nc1nc(-c2ccccc2)cs1 (centres undefined) | 55.5% (active)
Cc1ccc(CN(C)CC(=O)Nc2cccc([N+](=O)[O-])c2)o1 | 8.58%
NS(=O)(=O)c1ccc(NC(=O)COC(=O)c2ccco2)cc1 | 0.53%
CCCc1[nH]nc2c1C(c1ccc(OC(=O)c3ccco3)cc1)C(C#N)=C(N)O2 (centres undefined) | 15.8%
CN1CCN(NC(=O)c2ccc(S(=O)(=O)N3CCCCCC3)cc2)CC1 | -0.39%
CCCCn1c(=S)[nH]c2cc(S(=O)(=O)N3CCCCC3)ccc21 | 96.4% (active)
